For 95 compounds, cytotoxicity results are on record in PubChem BioAssay AID430 (Sanford-Burnham Center for Chemical Genomics, 2006).

Hit rate of the full screen: of about 63,000 compounds, about 1,100 (1.7%) were called active. The list comes from a sample in which actives are over-represented; it also holds similar structures and randomly drawn compounds. Measured potencies and affinities stand elsewhere. A number with no mark means an inactive call. No stated cut-off is given here; in the data, active means cytotoxicity above about 50%; inactive means the rest.

A short description of this assay: HPDE-C7 pancreatic duct cell viability loss – fluorescence, HTS (AID 430).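 Further: cells exposed to compound for 48 hours before viability readout; 0% = vehicle and 100% = reference cytotoxic drug.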 As to conditions: HPDE-C7 pancreatic duct cells viability, at 10 µM, active compounds read high.
As for `CN1CCN(Cc2nc3c(c(=O)[nH]c(=O)n3C)n2Cc2c(F)cccc2Cl)CC1`, the cytotoxicity is -13.5%. With `CC1(C)Oc2ccc3ccc(=O)oc3c2-c2cnoc21` the figure was -3.6%; with `COC(=O)C1=CNC=C(C(=O)OC)C1c1ccc(C(=O)OC)cc1`, 5.1%. With `CCCCOc1ccc(-c2c(C#N)c(N)nc(SCC(N)=O)c2C#N)cc1` the figure was 82.5% (active). With `CCCC(=O)Nc1ccc(Cl)c(NC(=O)c2ccco2)c1` the figure was -1.6%. As to `Cc1ccc2nc3c(cc2c1)CN(Cc1ccco1)C(=NCC1CCCO1)S3` (stereo not given), the cytotoxicity was -19.9%. With `O=C(CSc1nnc(CNC(=O)c2ccccc2F)o1)Nc1ccc2c(c1)OCCO2` the figure was 1.1%; with `CC(=O)N1C(=O)C2(Nc3ccccc3N2)c2ccccc21`, -0.7%; with `Cc1cccc(N2CCN(C(=O)Cc3c(C(=O)O)[nH]c4ccc(Cl)cc34)CC2)c1C`, 76.3% (active). With `c1ccc(CN2CCN(c3ncnc4c3[nH]c3ccccc34)CC2)cc1` the figure was 15.2%; with `Cc1ccc(NC(=O)CSC2=C(C#N)C(c3ccco3)C3=C(CCCC3=O)N2)cc1` (stereo not given), 3.5%; with `COc1ccccc1-c1cc(C(F)(F)F)nc(N2CCN(c3ccccc3)CC2)n1`, 29.8%.

For `CN1CC2(C(=O)c3ccccc3)CN(C)CC(C(=O)c3ccccc3)(C1)C2`, the cytotoxicity was -20.9%. With `COc1ccc(CN(CCCN2CCOCC2)S(=O)(=O)N(C)C)cc1OC` the figure was -7.2%; with `O=C(NC(C(=O)c1ccccc1)n1ccc(=O)[nH]c1=O)c1ccccc1` (stereo not given), 23.4%; with `N#CCSc1nnc(COc2cccc3ccccc23)n1-c1ccccc1`, 37.6%. With `CCN(Cc1ccccc1)S(=O)(=O)c1ccc(C(=O)Nc2nnc(C3CC3)o2)cc1` the figure was 4.1%; with `COC(=O)CNC(=O)C(Cc1c[nH]c2ccccc12)NC(=O)OC(C)(C)C` (stereo not given), -5%; with `COc1ccccc1C1c2c(oc3ccc(Cl)cc3c2=O)C(=O)N1c1cc(C)on1` (stereo not given), -14.3%. With `Cc1cc(-c2csc(N)n2)c(C)n1CCc1ccccc1` the figure was 78.3% (active).

For `COc1ccc(C(=O)N(Cc2ccco2)Cc2cc3cc(C)ccc3[nH]c2=O)cc1OC`, the cytotoxicity is 4.2%. On to `C=CCNc1oc(Cc2cccc3ccccc23)nc1C#N`, for which the cytotoxicity was -12%. With `CSc1ccc(/C=N/n2nnnc2N)cc1`, the cytotoxicity is -10.4%. With `COC(=O)c1c(F)c(F)c(NCCO)c(F)c1F` the figure was -3.7%; with `Cc1cc(C(=O)Nc2sc3c(c2C#N)CCC3)no1`, 53.5% (active). Turning to `C=CCn1c(SCC(=O)NC2CCCCC2)nnc1-c1sc(N)nc1C`, the cytotoxicity is -10%. With `Cc1ccc(Cl)cc1NC(=O)CC(O)(C(F)(F)F)C(F)(F)F` the figure was 51.2% (active); with `O=C(COc1cccc(-n2cnnn2)c1)N1CCOCC1`, 18.5%. On to `O=c1[nH]c2ccccc2cc1-c1noc(-c2cccnc2)n1`, for which the cytotoxicity is 6.4%. With `CO[C@H]1C[C@@H]2CC[C@@H](C)[C@@](O)(O2)C(=O)C(=O)N2CCCC[C@H]2C(=O)O[C@H]([C@H](C)C[C@@H]2CC[C@@H](O)[C@H](OC)C2)CC(=O)[C@H](C)C=C(C)[C@@H](O)[C@@H](OC)C(=O)[C@H](C)C[C@H](C)C=CC=CC=C1C` the figure was 81.1% (active); with `O=C(Cc1c(O)c2ccccc2[nH]c1=O)NCc1cccc(F)c1`, 2.7%; with `CCN1C(=O)c2cccc3c(NC(=O)c4ccc5c(c4)OCCO5)ccc1c23`, 84.7% (active). With `COc1ccc2nc(NC(=O)CN(c3ccc(C)cc3)S(=O)(=O)c3c(C)nn(C)c3C)sc2c1` the figure was 10.7%; with `O=C(Nc1cccnc1)c1ccc(COc2ccccc2Br)o1`, 23.7%; with `Cc1cc(C)n(-c2cccc3cccnc23)n1`, -7%.

Regarding `CCOC(=O)c1c(CN2CCN(CCO)CC2)n(C)c2cc(Br)c(OC)cc12`, the cytotoxicity is 77% (active). With `CCC(C)(C)NC(=O)C(c1ccccc1F)N(Cc1ccco1)C(=O)Cn1nnc2ccccc21` (stereo not given) the figure was 2.4%; with `CCCCOc1ccc(S(=O)(=O)Nc2cc(OC)ccc2OC)cc1`, 31.3%; with `O=C(NCCN1CCOCC1)c1ccc(-c2ccccc2)cc1`, 2.5%. With `CC1CCCN(S(=O)(=O)c2ccc(C(=O)Nc3nnc(-c4ccccc4Cl)o3)cc2)C1` (stereo not given) the figure was 60.8% (active). With `COc1ccc(C2C3=C(CC(C)(C)CC3=O)Nc3n[nH]c(C)c32)cc1` (stereo not given) the figure was -9.3%.

Consider `COc1cc(Br)cc(/C=N/c2ncn[nH]2)c1O`, for which the cytotoxicity is 88.6% (active). With `CC(=O)Oc1cc2c(C(=O)NCCCN3CCOCC3)c(C)oc2c2ccccc12` the figure was 5.1%; with `Cc1nc2ccccc2c2oc(C(=O)N3CCc4ccccc43)cc12`, 0.3%.

Regarding `Cc1[nH]nc(-c2ccc(O)cc2O)c1Oc1ccccc1`, the cytotoxicity is 69.8% (active).

On to `CC1=C(C(=O)Nc2ccccn2)C(c2ccc(F)cc2)n2ncnc2N1` (stereo not given), for which the cytotoxicity was -6%. `CCC(=O)Nc1ccc(NC(=O)c2cc3ccccc3o2)cc1`: the cytotoxicity was -18.1%. With `COc1ccc(-c2noc(COc3ccc(C)c(C)c3)n2)cc1OC` the figure was 3.4%; with `COc1cccc(-c2cc(C(=O)Nc3c(C)nn(Cc4ccccc4C)c3C)no2)c1`, -3.2%.

Turning to `CCOc1cccc(CN2CCN(c3cccc(C(F)(F)F)c3)CC2)c1O`, the cytotoxicity is -3.2%.

Consider `C(=N\n1cnnc1)/c1cn(-c2cccs2)nc1-c1ccccc1`, for which the cytotoxicity is -5.7%. Regarding `O=C(Nc1ccc2nc(-c3ccco3)[nH]c2c1)c1cccs1`, the cytotoxicity was 8%. With `Cc1ccccc1-n1nnnc1-c1ccccc1` the figure was -2.5%; with `CCS(=O)(=O)CCSc1nc2ccccc2s1`, -17.4%; with `COc1ccccc1NC(=O)c1cc(Sc2nncn2C)nc2ccccc12`, 4.7%. With `CCCn1c(SCC(=O)Nc2c(CC)cccc2CC)nnc1C(C)C` the figure was -2.4%. With `Cc1cc(Cl)c2c(c1)[C@]1(C(=O)N2)[C@@H]2C(=O)N(Cc3ccccc3)C(=O)[C@@H]2[C@@H]2CCCN21` the figure was -13.3%. For `C#CCSC1=C(C#N)C(c2cccs2)C(C(=O)OCC)=C(C)N1` (stereo not given), the cytotoxicity is 53% (active).

Regarding `O=C(Nc1cccc2ncccc12)c1cccnc1`, the cytotoxicity was -4.6%. With `N#CC1=C2SCN(Cc3ccccc3)CN2C(=O)CC1c1cccs1` (stereo not given) the figure was -17.2%; with `CCn1c2ccccc2c2cc(/C=N/n3cnnc3)ccc21`, 10.8%; with `O=S(=O)(NCc1cccs1)c1cccc2cccnc12`, -9.6%. As for `COC(=O)c1[nH]c2c(c1C)C(=O)CC(c1ccc(C)cc1)C2` (stereo not given), the cytotoxicity was 1.7%. With `C=CCn1c(O)c(C2=c3ccccc3=NC2=O)s/c1=N/c1nccs1`, the cytotoxicity was -2.6%. With `COc1ccccc1Nc1nc2ccccc2n1C` the figure was -9%; with `CC(NC(=O)c1cccs1)c1ccc2c(c1)OCO2` (stereo not given), -2.3%. Take `CCCCn1c(=O)[nH]c2ccccc21`: the cytotoxicity was 9.9%. With `CCn1ncc(C2=NOC(C(=O)NCc3ccc(OC)cc3)C2)c1C` (stereo not given) the figure was 21.2%; with `COC(=O)c1sc(NC(=O)CSc2nnc(C(C)C)n2C)nc1C`, -8.2%; with `COc1ccc(C2C3=C(N=C4SCC(=O)N42)c2ccccc2CC3)cc1OC` (stereo not given), 19.3%.

Take `COc1ccccc1N1CCN(Cc2ccco2)CC1`: the cytotoxicity is -25.7%.

With `O=C(NC1CCCCCC1)c1c(O)c2ccccc2[nH]c1=O`, the cytotoxicity was -4.9%.

With `OC(CCN1CCCCC1)(c1ccccc1)C1CCCCC1` (stereo not given), the cytotoxicity was -15.8%. As for `O=C(Cc1ccc(Cl)cc1)NCCN1CCCC1`, the cytotoxicity was 1.5%. In the case of `O=C1N2CN(C(c3ccccc3)c3ccccc3)CN=C2SC1(CO)CO`, the cytotoxicity is -13.8%.

Consider `CCOC(=O)c1ccc(NC(=O)CSc2nc3c(c(=O)n2C)SC(C)C3)cc1` (stereo not given), for which the cytotoxicity is 1.1%. With `O=C(Nc1cnn(Cc2ccccc2)c1)c1cc2nc(-c3ccco3)cc(C(F)(F)F)n2n1` the figure was 6%; with `C=C(C)CSc1nc2nc(C)cc(C)n2n1`, 9.4%. With `CC(C)OCCCNc1ncnc2c1cnn2-c1ccccc1` the figure was 26.6%; with `CCOC(=O)CCC(=O)Nc1ccc(S(=O)(=O)N2CCCC2)cc1`, -1.2%; with `COc1ccc(N(CC(=O)Nc2cc(C)ccc2OC)S(=O)(=O)c2c(C)noc2C)cc1`, 11.2%. With `COCCNC(=O)c1c(N)n(-c2cccc(C)c2)c2nc3ccccc3nc12` the figure was 9.2%; with `CC(NC(=O)Cc1ccsc1)c1ccc(S(N)(=O)=O)cc1` (stereo not given), 5.5%. `CC1Cc2ccccc2N1C(=O)CSc1nnc(NC(=O)Cc2cccs2)s1` (stereo not given): the cytotoxicity was -10%.

As to `COc1ccc(CC(NC(C)=O)C(=O)N2CCN(C(=O)Nc3ccc(Cl)cc3)CC2)cc1OC` (stereo not given), the cytotoxicity was 4.9%. With `COc1cc(C(=O)N2CCN(c3cc(Cl)ccc3Cl)CC2)cc(OC)c1OC` the figure was 64.3% (active); with `O=C(CSCc1nc2ccccc2[nH]1)N1CCN(c2cccc(Cl)c2)CC1`, 7.4%; with `CCOc1ccccc1NC(=O)CN(c1cc(C)cc(C)c1)S(=O)(=O)c1c(C)noc1C`, 6.7%.

Consider `COc1ccc(OC)c(NC(=O)C2=C(C)Nc3ncnn3C2c2cccs2)c1` (stereo not given), for which the cytotoxicity was 4.9%.

In the case of `Cc1cc(C(=O)Nc2nc3c(s2)CCCC3)cs1`, the cytotoxicity was -5.9%. With `Cc1cccc(N2CCN(C(=O)c3ccncc3)CC2)c1C` the figure was 34.4%; with `COc1ccc(-c2cc(C(F)(F)F)nc(NC3CCCC3)n2)cc1OC`, 24.7%; with `COCc1cc(=O)[nH]c(Nc2nc3ccccc3o2)n1`, 34.6%. With `Cc1ccc(C(=O)CSC2=C(C#N)C(c3ccco3)C3=C(CCCC3=O)N2)cc1` (stereo not given) the figure was 76.5% (active); with `O=C(c1ccc2ccccc2c1)N1CCN(c2ccccc2)CC1`, -4.8%.
